Compound activity (PubChem BioAssay)
Gli-Sufu antag: Gli-Sufu pathway antagonism. Sufu-KO-LIGHT fibroblasts, Gli luciferase reporter luminescence. 340,000 tested, 0.74% active. inhibition, % at 5 µM;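 active = inhibition above about 55%, limit read from the data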;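 also: 0% = DMSO-treated cells and 100% = wells with medium but no cells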
Jurkat NFkB inh: inhibitors of the PMA/ionomycin-induced NF-kB reporter in Jurkat cells. PMA/ionomycin-induced NF-kB luciferase reporter, luminescence. inhibition, % at 4 µM. 330,000 tested, 0.53% active; in the data active = inhibition above about 50%
Mdm2 MdmX PPI: inhibitors of human Mdm2/MdmX interaction; AID 485346; SaOS-2 split-luciferase Mdm2/MdmX complementation, luminescence; O15151+Q00987; 330,000 tested, 3% active; inhibition, % at 8 µM;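 active = inhibition of at least 50% at 8 µM in the primary screen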
Target sequence (O15151 whole entry, looked up): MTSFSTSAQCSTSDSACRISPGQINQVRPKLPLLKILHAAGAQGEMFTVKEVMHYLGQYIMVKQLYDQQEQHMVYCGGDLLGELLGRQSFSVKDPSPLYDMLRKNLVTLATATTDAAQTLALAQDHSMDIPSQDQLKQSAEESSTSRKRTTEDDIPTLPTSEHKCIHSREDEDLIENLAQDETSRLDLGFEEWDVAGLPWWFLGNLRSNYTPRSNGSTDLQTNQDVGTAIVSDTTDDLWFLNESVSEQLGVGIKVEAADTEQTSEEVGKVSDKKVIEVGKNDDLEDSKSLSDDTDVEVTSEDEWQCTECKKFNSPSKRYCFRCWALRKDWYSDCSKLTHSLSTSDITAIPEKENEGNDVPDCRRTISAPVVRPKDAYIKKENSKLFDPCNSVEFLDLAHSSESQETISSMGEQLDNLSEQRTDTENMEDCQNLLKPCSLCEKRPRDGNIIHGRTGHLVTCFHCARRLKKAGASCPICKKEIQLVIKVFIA
Target sequence (Q00987 whole entry, looked up): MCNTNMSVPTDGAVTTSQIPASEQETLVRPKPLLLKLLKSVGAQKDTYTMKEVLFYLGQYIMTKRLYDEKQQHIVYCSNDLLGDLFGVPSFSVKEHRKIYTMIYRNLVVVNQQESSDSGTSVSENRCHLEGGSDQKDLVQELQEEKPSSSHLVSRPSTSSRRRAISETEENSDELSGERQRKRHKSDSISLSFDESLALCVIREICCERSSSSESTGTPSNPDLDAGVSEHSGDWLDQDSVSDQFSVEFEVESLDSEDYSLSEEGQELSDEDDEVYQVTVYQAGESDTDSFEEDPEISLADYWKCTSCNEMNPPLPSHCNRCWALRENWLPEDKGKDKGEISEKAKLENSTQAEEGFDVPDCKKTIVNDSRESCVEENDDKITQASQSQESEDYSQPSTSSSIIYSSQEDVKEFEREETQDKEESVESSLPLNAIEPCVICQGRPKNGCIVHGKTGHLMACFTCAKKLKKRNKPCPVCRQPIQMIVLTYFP
Shn3 3UTR inh: inhibitors of Schnurri-3 3'UTR reporter in osteoblasts. Clone20 osteoblast Shn3 3'UTR firefly luciferase, 24 h. inhibition, % at 12.5 µM. 360,000 tested, 0.52% active. AID 588674;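 active = mean inhibition of at least 75% with every replicate also reaching 75%; inconclusive = mean inhibition at least 75% but some replicate below; inactive = mean inhibition below 75%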;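 also: 0% = median of neutral control wells and 100% = pilot-screen positive control compound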
697 NFkB inh: lowers PMA/ionomycin-induced NF-kB signal in 697 B cells; AID 435022; inhibition, % at 4 µM; 330,000 tested, 0.33% active; 697 B-cell NF-kB luciferase reporter, 16 h; in the data active = inhibition above about 35%
Gli antag conf: confirmation of Gli-SUFU pathway antagonists; shares compounds with Gli-Sufu antag; Sufu-KO-LIGHT cells, Gli luciferase reporter, luminescence; inhibition, % at 5 µM; 2,500 tested, 40% active; AID 602428;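 active = mean inhibition at 5 µM reaching about 45%, limit read from the data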;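 also: plate controls were DMSO-treated cells for no effect and wells lacking cells for full effect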
Gli cytotox: cytotoxicity counter-screen for Gli-SUFU antagonists | shares compounds with Gli-Sufu antag | cytotoxicity, % at 5 µM | 2,500 tested, 32% active | Sufu-KO-LIGHT cells cytotoxicity, ATP luminescence;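 active = mean cytotoxicity at 5 µM above about 25%, limit read from the data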;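 also: cells exposed to compound overnight for roughly 16 to 18 hours; plate controls were DMSO wells with cells for no effect and medium without cells for full effect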
Wnt3a counter: inhibits Wnt3a reporter, counter-screen for Gli-SUFU antagonists. shares compounds with Gli-Sufu antag. Wnt-LIGHT cells, Wnt3a-driven luciferase reporter, luminescence. inhibition, % at 6.25 µM. 2,500 tested, 20% active;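 active = mean inhibition above about 25%, limit read from the data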
An asterisk follows results filed as active; ? = inconclusive; . = not tested or not shown. An excerpt weighted towards active compounds, which were near 3.8% of everything screened.

SMILES | Gli-Sufu antag | Jurkat NFkB inh | Mdm2 MdmX PPI | Shn3 3UTR inh | 697 NFkB inh | Gli antag conf | Gli cytotox | Wnt3a counter
Cc1cc(C)cc(C(=O)NC(=S)Nc2ccc(-c3cc4ccccc4oc3=O)cc2)c1 | 11.6 | -17.2 | 35.4 | 55.2 | 22.2 | . | . | .
CN(C)c1ccc(/C=N/NC(=O)COc2ccccc2)cc1 | -23.0 | -24.7 | -3.4 | 9.3 | -5.1 | . | . | .
O=C(Nc1ccncc1)c1cccc(S(=O)(=O)N2CCc3ccccc32)c1 | 55.9* | 31.6 | 11.7 | 91.3* | -35.5 | 55.1* | 18.7 | 39.8*
CCCCSc1nnc(CCNC(=O)OC(C)(C)C)o1 | 4.2 | -5.6 | 5.8 | -2.9 | 2.8 | . | . | .
CCOc1ccc(C(=O)N[C@H](C(=O)Nc2cccc(S(=O)(=O)N3CCOCC3)c2)C(C)C)cc1 | -0.3 | 22.1 | 18.6 | 5.4 | 25.7 | . | . | .
c1coc(CNc2nc3ccccc3s2)c1 | -91.8 | -114.0 | -35.6 | -14.0 | -117.2 | . | . | .
O=C(C(=Cc1ccccc1)CN1CCCCC1)c1ccccc1 | 60.3* | . | . | 95.0* | . | 77.5* | 12.7 | 68.9*
COc1cccc(COc2cc3ccccc3nc2C)c1 | 52.7 | 32.3 | -8.7 | 72.7 | 9.2 | 58.4* | 30.5* | 15.2
O=C(OCc1cccc(F)c1)c1ccc2c(=O)n3c(nc2c1)CCC3 | 2.9 | -6.6 | -5.0 | 9.3 | 22.4 | . | . | .
C=CCn1cc(C(=O)N2CCN(C)CC2)c(=O)c2cc(S(=O)(=O)N(CC)CC)ccc21 | -17.4 | 4.2 | 8.6 | -10.3 | -2.7 | . | . | .
Cc1ccc(NC(=O)COC(=O)c2c(-c3ccccc3)noc2C)c(C)c1 | 0.5 | 3.4 | -2.6 | 13.7 | -14.1 | . | . | .
COc1ccccc1N(C)S(=O)(=O)c1ccc(C(=O)Nc2ccc(C)cc2C)cc1 | -7.9 | -1.6 | 21.3 | 23.9 | 4.9 | . | . | .
COc1cccc(CNC(=O)C(NS(=O)(=O)c2ccc3c(c2)CCN3C(C)=O)C(C)C)c1 (stereo not given) | 61.4* | -5.8 | 11.3 | -24.0 | -11.2 | -2.8 | 24.3 | -30.9
CCN1CCN(CC(=O)c2c(C)n(C)c3ccc(OC)cc23)CC1 | 62.5* | -8.3 | -5.7 | -19.6 | -7.3 | 10.7 | 9.9 | -6.9
Cc1cccc(N(CC(=O)NC(C)(C)C)C(=O)CCC(=O)Nc2nccs2)c1 | -12.0 | 5.0 | 8.8 | 1.2 | 4.5 | . | . | .
COc1ccc(C2=Nn3c(nnc3-c3cccnc3)SC2)cc1 | -0.3 | . | . | -1.7 | . | . | . | .
C/C(N)=C(/C#N)C(=O)COC(=O)c1ccncc1 | 95.1* | -8.6 | 35.9 | 10.7 | -0.3 | 8.1 | 21.6 | -3.7
COc1ccccc1NC(=O)N(C)C[C@H]1OCc2cnnn2CCCC(=O)N([C@@H](C)CO)C[C@H]1C | . | . | . | -8.3 | . | . | . | .
CC1=NN(C(=O)c2cccc(Cn3nc(C)c([N+](=O)[O-])c3C)c2)C(O)(C(F)(F)F)C1 (stereo not given) | -2.6 | -2.8 | 22.1 | 13.0 | 5.1 | . | . | .
Cc1c(C(=O)OCC(=O)N2CC(=O)Nc3ccccc32)oc2ccccc12 | 94.4* | -11.3 | -8.7 | 4.6 | -2.8 | 11.8 | 13.7 | -34.8
O=C(CNC(=O)Cc1ccccc1)NCC(=O)OCc1ccccc1 | 98.7* | 20.3 | -21.0 | 1.1 | 24.5 | 9.8 | 16.1 | -11.3
CCN(CC)c1ccc(Nc2nc(N3CCOCC3)c3ccccc3n2)cc1 | 66.5* | 33.9 | 30.4 | 79.4 | -47.0 | 61.8* | 31.3* | 8.2
C=COC(=O)NC1CCc2cc(OC)c(OC)c(OC)c2-c2ccc(SC)c(=O)cc21 (stereo not given) | 66.2* | . | . | -7.9 | . | 64.4* | 63.0* | 39.8*
CCOc1ccc(Nc2ncnc3c2cnn3C)cc1 | -6.5 | -4.7 | 27.5 | 2.4 | -3.3 | . | . | .
CCOC(=O)/C=c1\s/c(=C\c2ccc(C)cc2)c(=O)n1CC(=O)NCc1ccco1 | 10.6 | -5.6 | 29.8 | 4.2 | -17.7 | . | . | .
SMILES | Gli-Sufu antag | Jurkat NFkB inh | Mdm2 MdmX PPI | Shn3 3UTR inh | 697 NFkB inh | Gli antag conf | Gli cytotox | Wnt3a counter
CC[N+](CC)(CC#Cc1ccccc1)CC#Cc1ccccc1 | 67.8* | 37.9 | 28.2 | 30.0 | -23.8 | 71.4* | 22.0 | 18.6
CC[C@]12c3[nH]c4cc(CCC(=O)N(C)C)ccc4c3CCN1C(=O)[C@@H](CC(=O)NC/C=C(\C)CCC=C(C)C)C[C@@H]2C(=O)N1CCN(C(=O)C2CC2)CC1 | 53.2 | . | 47.5 | 83.7 | 18.4 | 54.3* | 29.5* | -22.9
CC(C)n1c(O)c(N=NC(=O)C2COc3ccccc3O2)c2ccccc21 (stereo not given) | 46.1 | -21.6 | -10.7 | 10.5 | -3.5 | . | . | .
CCC(C)NS(=O)(=O)c1ccc(S(=O)(=O)N2CCCC3(CCCCC3)C2)cc1 (stereo not given) | 52.7 | 32.5 | 43.1 | 85.8* | -11.4 | 42.8 | 25.6* | 6.1
Cc1ccc(NC(=O)Nn2cnnc2)c(C)c1 | 55.1* | 14.8 | 29.8 | -1.7 | 11.6 | 31.1 | 8.0 | 9.6
COc1ccc2c(C)cc(SCC(=O)c3ccc4c(c3)OCO4)nc2c1 | 63.5* | -17.2 | -8.9 | -9.2 | -4.2 | 27.4 | 14.1 | 5.4
CCC(C)[C@H](NC(=O)N1CC(=O)Nc2ccccc21)C(=O)Nc1nccs1 (stereo not given in full) | 59.9* | -0.6 | 0.2 | -30.7 | -2.2 | 12.6 | 25.9* | -8.9
COc1ccc(N2CCN(C3CCCN(C(=O)c4cccc(C)n4)C3)CC2)cc1 (stereo not given) | 21.6 | 15.1 | 13.0 | 13.1 | 9.3 | . | . | .
CCOC(=O)c1ccc(N2C(=O)c3n[nH]c(-c4ccco4)c3C2c2cccc([N+](=O)[O-])c2)cc1 (stereo not given) | 99.4* | 1.3 | 2.0 | 23.0 | -7.6 | 16.9 | 3.9 | -21.3
Cc1ccc(N(CCC#N)C(=O)COC(=O)C2=COCCO2)cc1 | -2.7 | 18.4 | 9.5 | -5.4 | 7.7 | . | . | .
CN1C(=O)C(c2nnc(Nc3cccc4ccccc34)s2)C2CC1(C)Oc1ccccc12 (stereo not given) | -2.2 | . | . | 5.9 | . | . | . | .
CCCOc1ccccc1C(=O)N(Cc1cccc(Br)c1)C1CCS(=O)(=O)C1 (stereo not given) | -1.4 | 2.5 | 12.6 | 11.5 | -4.5 | . | . | .
Cc1ccc(C(=O)NCC(=O)NC23CC4CC(CC(C4)C2)C3)cc1 | -3.2 | -50.6 | -19.4 | -59.3 | -21.0 | . | . | .
c1ccc(-c2c[n+]3c(n2-c2ccccc2)SCC3)cc1 | 59.4* | 10.7 | -3.4 | 5.0 | -37.6 | 57.8* | 16.7 | 13.5
Cc1cc(/C=C2/SC(=S)N(c3ccc([N+](=O)[O-])cc3)C2=O)c(C)n1-c1cccnc1 | 80.8* | 45.4 | 32.1 | 77.0 | 22.2 | 82.3* | 20.2 | -8.4
CC(C)C(O)(C#CCN1CCCCCC1)c1ccccc1 (stereo not given) | 9.4 | -12.8 | 18.6 | 23.6 | 11.9 | . | . | .
O=C(NCCc1ccc(F)cc1)c1ccc2c(=O)n3c(nc2c1)CCC3 | 95.9* | -31.7 | -26.0 | -76.7 | -20.8 | -8.3 | 14.2 | -113.6
